From PubChem BioAssay AID504913 (The Scripps Research Institute Molecular Screening Center, 2011)
The list shows a part of the results. Active and inactive are the calls of the source. Rule as the data show it: active = activation above about 18%; inactive = the rest.

experiment: OPRM1-OPRD1 heterodimerization promoters, counter-screen for HTR5A agonist project, cell-based, luminescence (AID 504913); details: U2OS counter-screen cells, complementation luminescence, 3 h; at 9.3 µM; stronger effect = higher value

SMILES	activation
CN1c2ccc(C=O)c3c(C=O)ccc(c23)N(C)C1(C)C	107% (active)
Cc1c(C(=O)OCC(=O)N2CCCC2=O)oc2ccccc12	1.27% (inactive)
Cc1ccccc1CN1CCN(CC(=O)NCc2ccccn2)C1=O	0.64% (inactive)
Cc1ccc(C(=O)N/C(=C/c2ccco2)C(=O)NCCc2c[nH]c3ccccc23)cc1C	0.35% (inactive)
O=C(CNCc1ccco1)Nc1cc(S(=O)(=O)N2CCOCC2)ccc1N1CCCC1	3.16% (inactive)
CCn1nc(C(=O)OCC(=O)N2c3ccccc3CC2C)c2ccccc2c1=O (centres undefined)	1.02% (inactive)
CCOC(=O)c1cnc2sccn2c1=O	1.07% (inactive)
Cc1ccc(CN2CCN(Cc3ccc(OCCO)cc3)CC2CCO)o1 (centres undefined)	-0.37% (inactive)
CC(C)OC(=O)c1c(NC(=O)c2ccco2)sc2c1CCCC2	4.46% (inactive)
COc1ccc2[nH]cc(CCN3C(=O)c4ccc(C(=O)O)cc4C3=O)c2c1	1.66% (inactive)
CCCOc1ccc(C(=O)C(CCC(CNCC)C(=O)c2ccc(OCCC)cc2)CNCC)cc1 (centres undefined)	-0.5% (inactive)
C/C(=N\NC(=O)CNc1cccc2ccccc12)c1ccc(Br)s1	-1.65% (inactive)
COC(=O)c1cc(C(=O)OCC(=O)Nc2cc(C)on2)cc([N+](=O)[O-])c1	1.24% (inactive)
COc1c(Cl)cc(C(=O)Nc2ccc(Cl)cn2)cc1Cl	9.05% (inactive)
COc1cccc(OCC(=O)Nc2ccccc2C(N)=O)c1	0.46% (inactive)
c1ccc(-n2nc3ccccc3n2)cc1	2.66% (inactive)
CC(C)CC(=O)N/C(N)=N/c1nc2ccccc2s1	5.76% (inactive)
CCOc1ccc(NC(=O)Nc2cc(C)on2)cc1	0.12% (inactive)
O=C(c1cccnc1)N(c1cc2sc(=O)oc2c2ccccc12)S(=O)(=O)c1ccccc1	4.54% (inactive)
Cc1ccc(-c2csc(SCC(=O)Nc3cc(C)on3)n2)cc1	0.69% (inactive)
COc1cccc(/C=N/NC(=O)c2[nH]nc3c2CCc2ccccc2-3)c1O	-4.02% (inactive)
CC1(C)C2CCC1(CS(=O)(=O)NCCc1c[nH]c3ccccc13)C(=O)C2 (centres undefined)	0.82% (inactive)
COc1ccc(/C=C(\C#N)c2c[nH]c3ccccc23)cc1	6.75% (inactive)
Cc1oc2c(F)c(F)c(F)c(F)c2c1S(=O)(=O)Nc1cccc(C(F)(F)F)c1	-0.99% (inactive)
